Measurements reported in PubChem BioAssay (NCI).
Several values for one entry are separate records, joined by “and”; a condition that tells them apart may be missing. Identical values can stand only once. About 79,000 compounds went through this panel and 15% of them were active in at least one assay; those are over-represented in the sample as a whole. Cut-off read from the data, not from the text of the source: active = growth inhibition above about 70%; inactive = the rest.

Key:
[1] = NCI Yeast Anticancer Drug Screen. Data for the rad50 strain (AID 155);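 note: 0% = growth of vehicle-only cultures of the same strain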; conditions: S. cerevisiae rad50 strain growth inhibition; at 50.0 µM; hits give high values
Method in brief: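 Yeast carrying a defined DNA repair defect were exposed to test compounds, and growth was compared with vehicle-treated controls to give percent inhibition.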

[2] = NCI Yeast Anticancer Drug Screen. Data for the mec2-1 strain (AID 157); conditions: S. cerevisiae mec2-1 strain, at 50.0 µM, hits give high values
Method in brief: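 Compounds were applied to mec2-1 yeast cells. Their growth was then compared with that of vehicle-treated cultures to give growth inhibition.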

[3] = NCI Yeast Anticancer Drug Screen. Data for the sgs1 mgt1 strain (AID 161);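 note: 0% = growth of cultures given vehicle only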; conditions: S. cerevisiae sgs1 mgt1 strain, at 50.0 µM, hits give high values
Method in brief: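 Compounds are added to genetically altered yeast, and growth is compared with cultures given vehicle alone to give percent inhibition.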

[4] = NCI Yeast Anticancer Drug Screen. Data for the cln2 rad14 strain (AID 165);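 note: 0% = growth equal to vehicle treated cultures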; conditions: S. cerevisiae cln2 rad14 strain, at 50.0 µM, hits give high values
Method in brief: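 Strain: cln2 rad14 yeast, altered in cell cycle control and DNA damage repair. Read-out: growth inhibition vs vehicle.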

[5] = NCI Yeast Anticancer Drug Screen. Data for the bub3 strain (AID 167); conditions: S. cerevisiae bub3 mutant strain, at 50.0 µM, hits give high values
Method in brief: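 Compounds were applied to a genetically altered yeast strain carrying a cell-cycle control defect. Growth inhibition was scored against vehicle-treated controls.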

[6] = NCI Yeast Anticancer Drug Screen. Data for the mlh1 rad18 strain (AID 175); conditions: S. cerevisiae mlh1 rad18 strain growth inhibition; at 50.0 µM; hits give high values
Method in brief: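 A repair-deficient yeast strain is exposed to test compound, and growth is scored relative to vehicle-treated controls.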

Measured: growth inhibition

COC(=O)c1cccc2cc3cccc[n+]3cc12
inactive: [1] 3.7% | [2] -5.5% | [3] -9.3% | [4] -35.3% | [5] -1.05% | [6] 0.75%

CCOC(=O)C(Cc1ccc(N(CCCl)CCCl)cc1)NC(=O)C(N)CO (centres undefined)
inactive: [1] -4.05% | [2] 17.6% | [3] 4.75% | [4] -1.3% | [5] 12.3% | [6] 7.5%

CCOC(=O)C(C)(C)C(OP(=S)(OCC)OCC)=C(C)C
inactive: [1] 4.6% | [2] 12.4% | [3] 12.7% | [4] 23.8% | [5] 18% | [6] 7.15%

C[C@]12C=CC(=O)C=C1CC[C@@H]1[C@@H]2C(=O)C[C@]2(C)C(=O)CC[C@@H]12
inactive: [1] -11.4% | [2] -19.1% | [3] 2.05% | [4] -1.85% | [5] -4.4% | [6] 4.95%

Cc1cccc(NC(=O)CCl)c1
inactive: [1] 1.65% | [2] -23.4% | [3] 10.8% | [4] -4.6% | [5] 21.9% | [6] 19.8%

CCCCCCN1C(C)C1C(C)C (centres undefined)
inactive: [1] 5.7% | [2] 12.2% | [3] 2.25% | [4] -3.8% | [5] -4.15% | [6] 1.6%

CC(=O)OC1CC2(O)C(CCC3(C)C(c4ccc(=O)oc4)CCC32O)C2(C)C1=CC(O)C1OC12 (centres undefined)
inactive: [1] 3.95% | [2] 6.85% | [3] -12.4% | [4] -1.7% | [5] -2% | [6] -13.9%

OCC12COCN1COC2
inactive: [1] 8.4% | [2] -15.9% | [3] -23.6% | [4] -14% | [5] -0.4% | [6] -31.9%

O=S(=O)(c1ccc(O)cc1)c1ccc(O)cc1
inactive: [1] -5.25% and 0.75% | [2] -2.8% and -7.6% | [3] -3.75% and -4.95% | [4] -11.7% and -36.2% | [5] 1.85% and -8.15% | [6] 2.55% and -4.05%

OCN1CCC23c4c5ccc(O)c4OC2C(O)C=CC3C1C5 (centres undefined)
inactive: [1] -4.75% | [2] -3.4% | [3] 3.35% | [4] -68.5% | [5] 20.1% | [6] -12%

CCCCCOP(=O)(OCCCCC)C(=O)Nc1ccc([N+](=O)[O-])cc1
inactive: [1] -12.9% | [2] 4.85% | [3] -5.25% | [4] -3.2% | [5] -1.8% | [6] 10.9%

C#CCN1C(=O)CN2C(Cl)(Cl)C2(c2ccccc2)c2cc(Cl)ccc21 (centres undefined)
inactive: [1] 20.1% | [2] 16.1% | [3] -13.4% | [4] -1.8% | [5] 3.35% | [6] 37.6%

[C-]#[N+]C1CCCCC1.[C-]#[N+]C1CCCCC1.[Ni].[S-]c1ccccc1.[S-]c1ccccc1
inactive: [1] 37.5% | [2] 16% | [3] 40.4% | [4] 20.1% | [5] 3.5% | [6] 36.6%

CC1=NCCN=C(C)C1[N+](=O)[O-]
inactive: [1] 6.7% | [2] 10.9% | [3] 39.2% | [4] 0.55% | [5] 2.65% | [6] 24.3%

C1=[N+]2CCCC2Cc2ccc3ccccc3c21 (centres undefined)
inactive: [1] -17.8% | [2] -6.1% | [3] -4.15% | [4] -16.4% | [5] -4.6% | [6] -8.85%

CC(O)C[N+](=O)[O-] (centres undefined)
inactive: [1] 5.35% | [2] 8.65% | [3] -4.6% | [4] -23% | [5] 8.5% | [6] 4.8%

CCCC[As](=O)(O)C(C)C
inactive: [1] 5% | [2] 9.25% | [3] 2.5% | [4] 16% | [5] 6.95% | [6] 14.1%

COP(=O)(OC)C(N)CCSC (centres undefined)
inactive: [1] -25.1% | [2] -65.7% | [3] -61.8% | [4] 23.7% | [5] 17.1% | [6] -2.1%

Cc1ccc(CCl)c(C)c1
inactive: [1] -21.1% | [2] 8.4% | [3] -6.95% | [4] -39% | [5] 5.45% | [6] -19%

NC(Cc1ccccc1)c1ccccc1 (centres undefined) (tested in a mixture with another compound)
inactive: [1] 0.6% | [2] -17.4% | [3] -6.4% | [4] 9.7% | [5] 2.6% | [6] 2.55%

COC(=O)C1(C(=O)OC)Cc2ccc(C)cc2C2=C1C(=O)c1ccccc1C2=O
inactive: [1] -25.8% | [2] -10.2% | [3] 5.5% | [4] 7.55% | [5] -3.4% | [6] 7.85%

CN(N=O)c1ccc([N+](=O)[O-])cc1
inactive: [1] 26.2% | [2] 26.4% | [3] 15.8% | [4] 18.2% | [5] 24.4% | [6] 28.1%

CCn1/c(=N\N=O)sc2ccccc21
inactive: [1] -4.1% | [2] 6.05% | [3] -4.2% | [4] -23.9% | [5] -35.3% | [6] 3.6%

COc1cccc(C2(C#N)CCN(C)CC2)c1
inactive: [1] 28.1% | [2] 23.1% | [3] 22.7% | [4] -7.45% | [5] 12.7% | [6] 62.5%

NC(=S)c1cc(N(CCCl)CCCl)c([N+](=O)[O-])cc1[N+](=O)[O-]
inactive: [1] 22.4% | [2] -0.25% | [3] 8.85% | [4] 8.85% | [5] -11.6% | [6] -22.5%

C[N+](C)(C)CC(=O)O
inactive: [1] -4.3% and -7.25% | [2] -10.6% and 10.3% | [3] -20.4% and -6% | [4] 10.8% and -11.2% | [5] -29.2% and 3.4% | [6] -2.65% and -7%

COC(=O)c1ccccc1NP(=O)(O)Oc1ccccc1 (tested in a mixture with another compound)
inactive: [1] 9.7% | [2] -4.05% | [3] 11.5% | [4] -32.5% | [5] -2.7% | [6] -11.9%

CCC[N+](CCC)(CCC)CCC.N#CC(C#N)=C([SH2+])[SH2+].N#CC(C#N)=C([SH2+])[SH2+].N#CC(C#N)=C([SH2+])[SH2+].[Cr+3]
inactive: [1] -3.1% | [2] 10.2% | [3] 11.8% | [4] -35% | [5] 9.1% | [6] 7.5%

c1ccc(N2CCNCC2)nc1
inactive: [1] -6.4% | [2] -4.3% | [3] 9.2% | [4] 6.9% | [5] 8.25% | [6] 0.15%

Brc1ccc(NP(Br)(c2ccccc2)(c2ccccc2)c2ccccc2)cc1
inactive: [1] 52.8% | [2] 5.6% | [3] 58% | [4] 11.8% | [5] 11.9% | [6] 20.1%

C1CC2CCC(N3CCCC3)C(C1)C21OCCO1 (centres undefined)
inactive: [1] 11.3% | [2] 9.75% | [3] 5.05% | [4] -3.2% | [5] 6.45% | [6] -8.9%

O=S(O)(O)=S.[Co+3].[NH-]CC[NH-].[NH-]CC[NH-].[NH2-].[NH2-]
inactive: [1] -8.05% | [2] -6.85% | [3] 2% | [4] -19.4% | [5] 14.8% | [6] 7.05%

[Ni+2].[S-]CC[S-]
inactive: [1] 0.4% | [2] 12.4% | [3] -8.75% | [4] 1.95% | [5] 0.4% | [6] -4.85%

CSC(SC)P(=O)(Oc1ccccc1)Oc1ccccc1
inactive: [1] -10.4% | [2] 2.85% | [3] 1.4% | [4] 4.45% | [5] 8.7% | [6] 10.6%

Cc1ccccc1-n1c(CCl)nc2ccc(Br)cc2c1=O
inactive: [1] 18.4% | [2] 2.6% | [3] 12.6% | [4] 6.05% | [5] 1.35% | [6] 27.1%

O=C(Cc1ccccc1)Nc1ccc(Cl)cc1C(=O)c1ccccc1
inactive: [1] 1.95% | [2] 44.2% | [3] 40.1% | [4] -18.3% | [5] 23.1% | [6] 36.7%

[C-]#[O+].[C-]#[O+].[Ni].c1ccc([PH+](CC[PH+](c2ccccc2)c2ccccc2)CC[PH+](c2ccccc2)c2ccccc2)cc1
inactive: [1] -23.4% | [2] 0.4% | [3] -22.4% | [4] 3.75% | [5] 7.6% | [6] -10.2%

COC(=O)C(CC(=O)N[N+](=O)[O-])NC(=O)C(CSC(c1ccccc1)(c1ccccc1)c1ccccc1)NC(=O)OCc1ccccc1 (centres undefined)
inactive: [1] -3.4% | [2] 11.7% | [3] -4.25% | [4] -15.1% | [5] -8.1% | [6] 29.3%

Oc1ccc(C=NCC2CCCC[N-]2)c(O)c1.Oc1ccc(C=NCC2CCCC[N-]2)c(O)c1.[Ni+2] (centres undefined)
inactive: [1] 7.3% | [2] 8% | [3] 6.55% | [4] 5.15% | [5] 11.2% | [6] -8.4%
